Data taken from PMC7862700, “An all-to-all approach to the identification of sequence-specific readers for epigenetic DNA modifications on cytosine”.

Key:
Assay in all cases: DAPPL (digital affinity profiling via proximity ligation, sequencing); 10 mM Tris-HCl pH 7.5, 50 mM NaCl, 1 mM DTT, 4% glycerol, room temperature, 30 min; GST-TFs on glutathione beads, 16-mer random dsDNA library, 0.1% formaldehyde crosslink after washing; high values mean tight binding
[1] = target: T1, FLI1 (Homo sapiens, UniProt Q01543 1-452); settings: protein: recombinant; tags: N-terminal GST; dsDNA, one strand shown
T1 sequence: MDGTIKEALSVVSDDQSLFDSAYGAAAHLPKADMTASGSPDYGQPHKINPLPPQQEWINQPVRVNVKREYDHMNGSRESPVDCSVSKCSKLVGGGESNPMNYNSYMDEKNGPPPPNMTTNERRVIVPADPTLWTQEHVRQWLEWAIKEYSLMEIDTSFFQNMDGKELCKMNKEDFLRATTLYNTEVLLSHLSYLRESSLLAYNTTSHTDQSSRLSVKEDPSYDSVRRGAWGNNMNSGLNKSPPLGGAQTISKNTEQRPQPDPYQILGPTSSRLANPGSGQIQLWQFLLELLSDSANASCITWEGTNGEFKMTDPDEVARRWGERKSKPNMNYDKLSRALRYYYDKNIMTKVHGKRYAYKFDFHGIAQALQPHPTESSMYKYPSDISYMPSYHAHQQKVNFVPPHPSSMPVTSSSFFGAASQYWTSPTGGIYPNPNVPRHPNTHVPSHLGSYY
Procedure, shortened: (§1)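 Human transcription factors carrying a GST fusion were produced in yeast, bound to glutathione beads, tagged with DNA barcodes and pooled together with a tag-only sample. Each pool was held with 200 nmole of a random double-stranded 16-mer DNA library in Tris/NaCl/DTT/glycerol buffer for 30 min at room temperature, then washed, crosslinked in 0.1% formaldehyde, proximity-ligated with BsaI/T4 ligase (1 h, 37 °C), PCR-amplified and sequenced on an Illumina NextSeq500. Binding signal is the read frequency of each hexamer for a given factor divided by its frequency in the tag-only sample.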

[2] = target: T2, ELK1 (Homo sapiens, UniProt P19419 1-428); settings: protein: recombinant; tags: N-terminal GST; dsDNA, one strand shown
T2 sequence: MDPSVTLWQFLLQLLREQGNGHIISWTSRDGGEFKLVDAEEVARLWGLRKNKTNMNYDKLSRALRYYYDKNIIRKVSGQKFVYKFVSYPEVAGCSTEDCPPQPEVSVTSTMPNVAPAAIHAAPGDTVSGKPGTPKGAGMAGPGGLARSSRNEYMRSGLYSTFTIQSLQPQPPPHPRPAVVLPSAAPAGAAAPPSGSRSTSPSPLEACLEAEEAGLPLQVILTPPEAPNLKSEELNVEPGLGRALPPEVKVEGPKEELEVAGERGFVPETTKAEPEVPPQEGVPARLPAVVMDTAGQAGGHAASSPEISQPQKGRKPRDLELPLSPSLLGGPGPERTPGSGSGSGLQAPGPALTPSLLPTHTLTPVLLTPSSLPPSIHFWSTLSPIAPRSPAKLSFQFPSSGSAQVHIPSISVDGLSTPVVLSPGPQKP
Procedure, shortened: as §1

[3] = target: T3, GABPA (Homo sapiens, UniProt Q06546 1-454); settings: protein: recombinant; tags: N-terminal GST; dsDNA, one strand shown
T3 sequence: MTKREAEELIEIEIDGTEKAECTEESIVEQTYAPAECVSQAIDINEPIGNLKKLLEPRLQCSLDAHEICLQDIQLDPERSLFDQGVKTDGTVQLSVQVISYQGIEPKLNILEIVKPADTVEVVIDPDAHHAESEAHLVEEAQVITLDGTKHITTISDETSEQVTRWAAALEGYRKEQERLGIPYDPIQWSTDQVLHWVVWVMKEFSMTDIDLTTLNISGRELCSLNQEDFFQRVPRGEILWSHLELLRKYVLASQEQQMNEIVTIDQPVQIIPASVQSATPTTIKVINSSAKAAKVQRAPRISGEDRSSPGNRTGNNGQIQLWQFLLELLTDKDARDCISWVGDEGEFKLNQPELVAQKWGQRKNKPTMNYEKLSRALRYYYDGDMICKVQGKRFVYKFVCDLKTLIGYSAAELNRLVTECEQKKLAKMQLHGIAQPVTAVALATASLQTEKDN
Procedure, shortened: as §1

[4] = target: T4, ERG (Homo sapiens, UniProt P11308 1-479); settings: protein: recombinant; tags: N-terminal GST; dsDNA, one strand shown
T4 sequence: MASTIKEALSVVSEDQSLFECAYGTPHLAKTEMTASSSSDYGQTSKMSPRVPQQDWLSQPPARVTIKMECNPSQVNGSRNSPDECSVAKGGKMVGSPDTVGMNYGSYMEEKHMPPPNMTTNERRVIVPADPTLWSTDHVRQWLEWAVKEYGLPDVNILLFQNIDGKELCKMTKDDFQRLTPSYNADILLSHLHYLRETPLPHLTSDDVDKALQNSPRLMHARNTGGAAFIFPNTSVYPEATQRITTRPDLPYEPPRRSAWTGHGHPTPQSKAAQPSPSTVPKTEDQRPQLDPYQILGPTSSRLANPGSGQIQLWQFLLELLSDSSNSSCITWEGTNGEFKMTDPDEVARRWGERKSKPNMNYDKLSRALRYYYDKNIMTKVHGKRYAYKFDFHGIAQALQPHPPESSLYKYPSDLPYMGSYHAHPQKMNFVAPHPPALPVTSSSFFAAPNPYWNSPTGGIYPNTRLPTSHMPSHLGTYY
Procedure, shortened: as §1

[5] = target: ELF1 (Homo sapiens, UniProt P32519 1-619); settings: protein: recombinant; tags: N-terminal GST; dsDNA, one strand shown
Procedure, shortened: as §1

[6] = target: T5, EHF (Homo sapiens, UniProt Q9NZC4 1-300); settings: protein: recombinant; tags: N-terminal GST; dsDNA, one strand shown
T5 sequence: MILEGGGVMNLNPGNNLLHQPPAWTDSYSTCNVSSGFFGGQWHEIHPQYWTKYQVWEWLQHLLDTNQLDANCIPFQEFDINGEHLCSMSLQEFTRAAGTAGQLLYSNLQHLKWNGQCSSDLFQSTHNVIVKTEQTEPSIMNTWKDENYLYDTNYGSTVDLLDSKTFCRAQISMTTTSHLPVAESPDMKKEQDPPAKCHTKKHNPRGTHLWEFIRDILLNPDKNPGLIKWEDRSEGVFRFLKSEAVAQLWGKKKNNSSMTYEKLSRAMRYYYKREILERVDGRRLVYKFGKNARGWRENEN
Procedure, shortened: as §1

[7] = target: SPI1 (Homo sapiens, UniProt P17947 1-270); settings: protein: recombinant; tags: N-terminal GST; dsDNA, one strand shown
Procedure, shortened: as §1

[8] = target: SPIB (Homo sapiens, UniProt Q01892 1-262); settings: protein: recombinant; tags: N-terminal GST; dsDNA, one strand shown
Procedure, shortened: as §1

[9] = target: T6, ELK3 (Homo sapiens, UniProt P41970 1-407); settings: protein: recombinant; tags: N-terminal GST; dsDNA, one strand shown
T6 sequence: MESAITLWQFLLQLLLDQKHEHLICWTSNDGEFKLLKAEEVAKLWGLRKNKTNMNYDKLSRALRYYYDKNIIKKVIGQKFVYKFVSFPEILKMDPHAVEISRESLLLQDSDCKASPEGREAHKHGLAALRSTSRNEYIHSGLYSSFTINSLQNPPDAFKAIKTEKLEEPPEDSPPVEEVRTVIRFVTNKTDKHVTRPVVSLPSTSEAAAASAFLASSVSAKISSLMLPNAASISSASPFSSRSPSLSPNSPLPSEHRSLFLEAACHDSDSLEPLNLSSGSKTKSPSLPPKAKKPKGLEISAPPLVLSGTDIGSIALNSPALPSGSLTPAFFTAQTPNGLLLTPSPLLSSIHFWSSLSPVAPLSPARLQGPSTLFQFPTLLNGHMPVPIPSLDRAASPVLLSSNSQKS
Procedure, shortened: as §1

[10] = target: T7, FEV (Homo sapiens, UniProt Q99581 1-238); settings: protein: recombinant; tags: N-terminal GST; dsDNA, one strand shown
T7 sequence: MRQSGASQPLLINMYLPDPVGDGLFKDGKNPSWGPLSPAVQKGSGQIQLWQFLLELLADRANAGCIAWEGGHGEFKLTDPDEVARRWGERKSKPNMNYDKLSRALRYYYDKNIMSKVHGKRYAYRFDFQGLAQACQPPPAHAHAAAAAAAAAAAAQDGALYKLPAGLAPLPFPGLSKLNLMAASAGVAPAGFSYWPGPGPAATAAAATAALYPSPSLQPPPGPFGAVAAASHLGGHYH
Procedure, shortened: as §1

[11] = target: ETV5 (Homo sapiens, UniProt P41161 1-510); settings: protein: recombinant; tags: N-terminal GST; dsDNA, one strand shown
Procedure, shortened: as §1

[12] = target: HSF1 (Homo sapiens, UniProt Q00613 1-529); settings: protein: recombinant; tags: N-terminal GST; chain copies: 3; dsDNA, one strand shown
Procedure, shortened: as §1

[13] = target: T8, SPIC (Homo sapiens, UniProt Q8N5J4 1-248); settings: protein: recombinant; tags: N-terminal GST; dsDNA, one strand shown
T8 sequence: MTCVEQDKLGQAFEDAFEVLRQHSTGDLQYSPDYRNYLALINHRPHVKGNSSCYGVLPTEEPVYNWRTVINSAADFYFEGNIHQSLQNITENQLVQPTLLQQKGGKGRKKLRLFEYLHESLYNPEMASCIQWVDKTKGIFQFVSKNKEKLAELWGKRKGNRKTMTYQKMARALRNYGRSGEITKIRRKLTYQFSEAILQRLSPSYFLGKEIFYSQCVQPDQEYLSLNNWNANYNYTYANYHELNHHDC
Procedure, shortened: as §1

[14] = target: ELF4 (Homo sapiens, UniProt Q99607 1-663); settings: protein: recombinant; tags: N-terminal GST; dsDNA, one strand shown
Procedure, shortened: as §1

[15] = target: T9, ELK4 (Homo sapiens, UniProt P28324-2 1-405); settings: protein: recombinant; tags: N-terminal GST; dsDNA, one strand shown
T9 sequence: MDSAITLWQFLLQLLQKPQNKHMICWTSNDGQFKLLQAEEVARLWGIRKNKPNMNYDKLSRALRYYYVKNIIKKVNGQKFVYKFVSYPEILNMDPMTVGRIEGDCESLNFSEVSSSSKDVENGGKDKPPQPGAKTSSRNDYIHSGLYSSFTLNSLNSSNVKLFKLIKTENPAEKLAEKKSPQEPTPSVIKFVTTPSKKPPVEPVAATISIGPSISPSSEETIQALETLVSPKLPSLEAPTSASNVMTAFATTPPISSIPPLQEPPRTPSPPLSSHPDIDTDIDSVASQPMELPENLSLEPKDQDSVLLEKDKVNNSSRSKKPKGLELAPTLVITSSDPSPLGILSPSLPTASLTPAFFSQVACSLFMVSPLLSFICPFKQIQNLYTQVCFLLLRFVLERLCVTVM
Procedure, shortened: as §1

[16] = target: T10, ETV2 (Homo sapiens, UniProt O00321 1-342); settings: protein: recombinant; tags: N-terminal GST; dsDNA, one strand shown
T10 sequence: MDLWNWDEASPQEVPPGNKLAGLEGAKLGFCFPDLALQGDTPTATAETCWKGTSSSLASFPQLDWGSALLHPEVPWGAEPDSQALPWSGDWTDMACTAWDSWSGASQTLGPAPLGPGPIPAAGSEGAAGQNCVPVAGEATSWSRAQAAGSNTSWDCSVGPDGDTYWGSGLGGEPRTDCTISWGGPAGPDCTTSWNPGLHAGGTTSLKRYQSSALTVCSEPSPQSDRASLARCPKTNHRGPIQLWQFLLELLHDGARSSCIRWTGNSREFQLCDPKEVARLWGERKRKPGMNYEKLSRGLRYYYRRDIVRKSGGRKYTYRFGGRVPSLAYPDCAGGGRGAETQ
Procedure, shortened: as §1

[17] = target: T11, ELF3 (Homo sapiens, UniProt P78545 1-371); settings: protein: recombinant; tags: N-terminal GST; dsDNA, one strand shown
T11 sequence: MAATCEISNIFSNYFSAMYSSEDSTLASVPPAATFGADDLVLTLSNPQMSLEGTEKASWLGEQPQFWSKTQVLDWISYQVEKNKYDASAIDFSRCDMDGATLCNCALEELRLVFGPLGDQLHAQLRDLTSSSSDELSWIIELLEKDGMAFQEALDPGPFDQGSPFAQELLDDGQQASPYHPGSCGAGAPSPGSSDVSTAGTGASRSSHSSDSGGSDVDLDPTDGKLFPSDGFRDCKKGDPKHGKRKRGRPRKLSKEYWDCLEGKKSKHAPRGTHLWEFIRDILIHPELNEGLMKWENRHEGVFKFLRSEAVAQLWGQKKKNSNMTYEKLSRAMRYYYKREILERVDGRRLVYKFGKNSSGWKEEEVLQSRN
Procedure, shortened: as §1

[18] = target: ETV1 (Homo sapiens, UniProt P50549 1-477); settings: protein: recombinant; tags: N-terminal GST; dsDNA, one strand shown
Procedure, shortened: as §1

Sequence of SPIB (Q01892 whole entry): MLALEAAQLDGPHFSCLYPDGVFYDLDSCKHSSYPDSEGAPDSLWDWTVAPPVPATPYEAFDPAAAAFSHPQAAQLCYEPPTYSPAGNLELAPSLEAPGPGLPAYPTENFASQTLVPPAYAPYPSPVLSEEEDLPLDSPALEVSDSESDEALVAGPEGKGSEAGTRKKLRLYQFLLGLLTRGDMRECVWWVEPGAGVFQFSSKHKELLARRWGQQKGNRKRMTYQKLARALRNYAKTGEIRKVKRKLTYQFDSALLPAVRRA
Sequence of ELF1 (P32519 whole entry): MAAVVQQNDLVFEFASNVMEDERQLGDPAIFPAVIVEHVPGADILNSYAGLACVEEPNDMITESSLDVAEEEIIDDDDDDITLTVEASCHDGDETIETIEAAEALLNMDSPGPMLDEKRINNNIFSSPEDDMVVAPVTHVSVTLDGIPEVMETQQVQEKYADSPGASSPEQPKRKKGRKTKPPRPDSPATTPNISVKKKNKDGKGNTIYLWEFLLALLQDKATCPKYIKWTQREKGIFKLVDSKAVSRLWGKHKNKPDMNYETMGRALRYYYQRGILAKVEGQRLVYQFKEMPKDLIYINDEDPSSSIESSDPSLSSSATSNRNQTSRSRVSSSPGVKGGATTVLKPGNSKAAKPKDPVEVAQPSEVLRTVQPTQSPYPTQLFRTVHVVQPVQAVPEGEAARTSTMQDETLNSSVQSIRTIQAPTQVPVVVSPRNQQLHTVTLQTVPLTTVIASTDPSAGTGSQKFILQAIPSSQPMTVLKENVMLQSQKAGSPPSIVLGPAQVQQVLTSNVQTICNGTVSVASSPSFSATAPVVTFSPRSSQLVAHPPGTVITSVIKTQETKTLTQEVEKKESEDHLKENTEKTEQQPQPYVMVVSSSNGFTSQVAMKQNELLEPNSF
Sequence of ELF4 (Q99607 whole entry): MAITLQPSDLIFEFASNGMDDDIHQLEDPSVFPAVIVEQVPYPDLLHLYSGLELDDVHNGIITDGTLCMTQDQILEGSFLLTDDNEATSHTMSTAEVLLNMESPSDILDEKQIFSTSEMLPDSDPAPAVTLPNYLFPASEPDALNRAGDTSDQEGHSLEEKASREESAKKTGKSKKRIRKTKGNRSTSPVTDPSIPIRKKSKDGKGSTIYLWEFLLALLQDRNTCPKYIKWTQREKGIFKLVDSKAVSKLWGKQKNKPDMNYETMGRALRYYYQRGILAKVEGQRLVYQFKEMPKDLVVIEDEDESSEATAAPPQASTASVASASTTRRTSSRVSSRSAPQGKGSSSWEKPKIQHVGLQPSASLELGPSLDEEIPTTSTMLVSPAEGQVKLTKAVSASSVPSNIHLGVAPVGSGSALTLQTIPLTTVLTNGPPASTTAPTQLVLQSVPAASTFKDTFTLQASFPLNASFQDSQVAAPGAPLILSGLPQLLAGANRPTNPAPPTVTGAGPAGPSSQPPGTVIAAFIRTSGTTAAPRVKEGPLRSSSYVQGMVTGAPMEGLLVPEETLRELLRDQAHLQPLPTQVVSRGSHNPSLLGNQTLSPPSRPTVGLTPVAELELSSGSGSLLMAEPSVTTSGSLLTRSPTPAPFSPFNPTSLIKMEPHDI
Sequence of HSF1 (Q00613 whole entry): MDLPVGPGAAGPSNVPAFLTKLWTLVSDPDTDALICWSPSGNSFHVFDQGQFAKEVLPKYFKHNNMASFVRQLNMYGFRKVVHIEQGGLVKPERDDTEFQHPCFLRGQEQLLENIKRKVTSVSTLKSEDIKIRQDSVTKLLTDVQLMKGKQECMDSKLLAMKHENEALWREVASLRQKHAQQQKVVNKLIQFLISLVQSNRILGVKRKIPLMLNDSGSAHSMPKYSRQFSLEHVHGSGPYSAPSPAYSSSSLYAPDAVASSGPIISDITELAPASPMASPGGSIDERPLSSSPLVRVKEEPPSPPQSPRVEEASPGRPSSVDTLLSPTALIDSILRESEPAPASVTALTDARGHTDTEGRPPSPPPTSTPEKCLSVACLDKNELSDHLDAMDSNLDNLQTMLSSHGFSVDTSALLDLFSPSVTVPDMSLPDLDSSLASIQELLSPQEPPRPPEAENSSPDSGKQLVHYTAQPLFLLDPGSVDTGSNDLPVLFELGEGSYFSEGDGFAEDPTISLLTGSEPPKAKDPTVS
Sequence of ETV1 (P50549 whole entry): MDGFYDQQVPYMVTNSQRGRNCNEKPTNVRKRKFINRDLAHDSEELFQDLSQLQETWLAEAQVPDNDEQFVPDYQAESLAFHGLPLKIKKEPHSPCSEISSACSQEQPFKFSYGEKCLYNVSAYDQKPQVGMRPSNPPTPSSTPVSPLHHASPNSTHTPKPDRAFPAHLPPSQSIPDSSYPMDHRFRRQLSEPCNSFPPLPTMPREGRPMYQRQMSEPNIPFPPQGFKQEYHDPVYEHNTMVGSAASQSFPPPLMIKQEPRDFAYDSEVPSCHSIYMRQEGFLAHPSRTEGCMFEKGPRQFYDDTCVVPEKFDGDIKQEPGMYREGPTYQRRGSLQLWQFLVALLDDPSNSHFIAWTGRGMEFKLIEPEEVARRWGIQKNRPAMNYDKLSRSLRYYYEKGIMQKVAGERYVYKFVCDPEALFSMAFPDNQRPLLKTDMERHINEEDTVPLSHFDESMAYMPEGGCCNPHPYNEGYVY
Sequence of ETV5 (P41161 whole entry): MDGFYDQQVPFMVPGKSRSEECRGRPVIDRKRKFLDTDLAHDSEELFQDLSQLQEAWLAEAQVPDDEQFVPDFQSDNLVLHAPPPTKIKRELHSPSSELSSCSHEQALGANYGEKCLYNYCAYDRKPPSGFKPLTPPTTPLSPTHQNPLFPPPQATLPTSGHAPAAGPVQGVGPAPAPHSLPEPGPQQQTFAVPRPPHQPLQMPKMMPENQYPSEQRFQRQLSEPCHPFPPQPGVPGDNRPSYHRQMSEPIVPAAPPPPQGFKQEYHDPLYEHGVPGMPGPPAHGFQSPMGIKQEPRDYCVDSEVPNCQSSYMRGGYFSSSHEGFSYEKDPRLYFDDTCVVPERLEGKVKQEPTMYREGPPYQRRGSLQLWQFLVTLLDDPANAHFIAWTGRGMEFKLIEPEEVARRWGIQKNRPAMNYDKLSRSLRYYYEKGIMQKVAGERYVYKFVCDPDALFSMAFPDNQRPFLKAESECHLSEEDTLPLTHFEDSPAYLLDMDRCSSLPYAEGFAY

CTGCCA was tested, and the binding signal [1] was 1.18 fold enrichment (6-mer frequency, TF over GST control), the binding signal [2] was 1.17 fold enrichment (6-mer frequency, TF over GST control) and the binding signal [3] was 1.24 fold enrichment (6-mer frequency, TF over GST control). For the same sequence, the binding signal [4] was 1.23 fold enrichment (6-mer frequency, TF over GST control), the binding signal [5] was 1.23 fold enrichment (6-mer frequency, TF over GST control) and the binding signal [6] was 1.18 fold enrichment (6-mer frequency, TF over GST control). The binding signal [7] was 1.24 fold enrichment (6-mer frequency, TF over GST control), the binding signal [8] was 1.28 fold enrichment (6-mer frequency, TF over GST control) and the binding signal [9] was 1.08 fold enrichment (6-mer frequency, TF over GST control). The binding signal [10] was 1.24 fold enrichment (6-mer frequency, TF over GST control), the binding signal [11] was 1.15 fold enrichment (6-mer frequency, TF over GST control) and the binding signal [12] was 1 fold enrichment (6-mer frequency, TF over GST control). For the same sequence, the binding signal [13] was 1.18 fold enrichment (6-mer frequency, TF over GST control), the binding signal [14] was 1.25 fold enrichment (6-mer frequency, TF over GST control) and the binding signal [15] was 1.33 fold enrichment (6-mer frequency, TF over GST control). The binding signal [16] was 1.03 fold enrichment (6-mer frequency, TF over GST control), the binding signal [17] was 1.22 fold enrichment (6-mer frequency, TF over GST control) and the binding signal [18] was 1.17 fold enrichment (6-mer frequency, TF over GST control).
